# Assay results from PubChem BioAssay (NCI).
# The panel holds about 83,000 compounds, 20% with a hit somewhere; the sample as a whole holds those more often.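 How to read the values: 0–100, growth inhibition (40 = 60% inhibited); 0, no net growth; -100 to 0, cell death (-40 = 40% of starting cells died; -100 = all dead).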 A number with no mark means an inactive call. Calls of active or inactive are those of the source. Rule for the calls: active = growth percent below 10; inactive = the rest.
# Legend:
# Assay in all cases: NCI-60 one-dose screen, 48 h (100 = growth as untreated, 0 = no growth, -100 = all killed)
# Conditions in all cases: 10 µM unless noted
# [1] = test system: NCI-H23 lung
# [2] = test system: NCI-H226 lung
# [3] = test system: NCI-H322M lung
# [4] = test system: HOP-62 NSCLC
# [5] = test system: NCI-H460 lung
# [6] = test system: HOP-92 NSCLC
# [7] = test system: NCI-H522 lung
# [8] = test system: A549/ATCC NSCLC
# [9] = test system: 786-0 renal
# [10] = test system: COLO 205 colon
# [11] = test system: DU-145 prostate
# [12] = test system: K-562 leukemia
# [13] = test system: MALME-3M melanoma
# [14] = test system: MDA-MB-231 breast
# [15] = test system: RXF 393 renal
# [16] = test system: SF-268 CNS
# [17] = test system: SF-295 CNS
# [18] = test system: SF-539 CNS
# [19] = test system: UACC-257 melanoma
# [20] = test system: M14 melanoma
SMILES,growth [1],growth [2],growth [3],growth [4],growth [5],growth [6],growth [7],growth [8],growth [9],growth [10],growth [11],growth [12],growth [13],growth [14],growth [15],growth [16],growth [17],growth [18],growth [19],growth [20]
Cc1ccc(Oc2c(/C=N/NC(=O)Cn3c(=O)sc4ccccc43)c(C)nn2-c2ccccc2)cc1,50.6%,62%,67.3%,71.5%,52%,46.1%,46.7%,32.8%,80.9%,42.4%,78.1%,27.2%,66.5%,72.2%,72.9%,53.3%,42.1%,75.2%,73.2%,59.2%
Nc1nc(SCc2cccc([N+](=O)[O-])c2)c2[nH]cnc2n1,102%,90%,91.2%,94.6%,108%,100%,81.1%,97.2%,98.1%,114%,104%,92%,107%,103%,73.6%,90.2%,93.6%,103%,104%,100%
N#C/C(C(=O)c1ccccc1)=C1/C(=O)Nc2ccc(Br)cc21,94.4%,96.6%,101%,84.1%,105%,109%,99.1%,104%,101%,113%,108%,91.3%,96.7%,95.5%,111%,103%,100%,94.7%,97.9%,107%
CCOC(=O)C(=Cc1ccccc1[N+](=O)[O-])C(=O)OCC,14.4%,42.3%,89.2%,27.3%,49.5%,9.84% (active),-1.64% (active),53.6%,28.2%,-42.2% (active),-51.5% (active),0.762% (active),67.3%,9.18% (active),0.0546% (active),13.3%,95.5%,-15.5% (active),42%,25.2%
O=c1[nH]c2cc(Cl)c(Cl)cc2n2cc3ncccc3c12,90.6%,89.2%,97.9%,80.6%,62.8%,87.3%,43.8%,91.2%,92.2%,90.4%,100%,65.5%,128%,89.4%,112%,95.1%,58.5%,112%,97.8%,101%
Cn1cc(-c2noc(-c3cn(C)c4ncccc34)n2)c2cc(Cl)ccc21,91.5%,115%,91.2%,93.2%,88%,135%,7.71% (active),79.7%,95.4%,91.9%,103%,87.4%,90.7%,70.4%,121%,82.9%,99.2%,56.6%,103%,91.6%
CCN(CC)CC(C)Nc1ccc(C)c2sc3ccccc3c(=O)c12 (stereo not given),65.9%,74.2%,91.8%,76.3%,19.5%,38.2%,64.8%,32.7%,53.1%,37.9%,82%,44.2%,65.2%,28.7%,39.5%,58.9%,76.2%,44.2%,0.527% (active),3.81% (active)
ClC1=C(Cl)C(Cl)=C(Cl)C1=Cc1ccccc1,-58.6% (active),-73% (active),-13.2% (active),-32.7% (active),-52.6% (active),-49.1% (active),-51.1% (active),-0.255% (active),-90.3% (active),-55.6% (active),-76.4% (active),1.01% (active),-53.7% (active),-21% (active),-91.4% (active),-44.9% (active),-30.1% (active),-43.6% (active),-66.7% (active),-93.1% (active)
COc1ccc(C(=O)CSc2nccc(Nc3ccc(C(=O)O)cc3)n2)cc1,99.2%,92.8%,106%,99.7%,103%,97.4%,92.9%,99.7%,103%,107%,107%,115%,93%,102%,99%,96.6%,104%,99.9%,96.6%,92.1%
N#Cc1c(Cl)nc(SCC2CO2)nc1-c1ccccc1 (stereo not given),101%,114%,105%,92.8%,101%,89.8%,101%,124%,99.5%,131%,123%,128%,85.1%,118%,101%,116%,117%,105%,39.9%,98.5%
Nc1nc(Cl)c2ncn(Cc3cc4c(cc3I)OCO4)c2n1,75.2%,85.8%,65.4%,36.1%,18%,82.4%,14.7%,45.6%,44.4%,21.1%,52.8%,15.9%,63.7%,40.9%,66.3%,62.1%,42.5%,46.5%,81.4%,76%
CCN(CC)c1ccc2cc(C(Nc3ccc(C)cc3)c3nnnn3C(C)(C)C)c(=O)oc2c1 (stereo not given),95.1%,85%,103%,103%,91.9%,81%,82.8%,85.4%,96%,110%,105%,87.5%,105%,84.5%,87.3%,92.6%,102%,103%,104%,103%
Cn1cc(-c2noc(C(=O)c3cn(C)c4ncccc34)n2)c2ccccc21,92.3%,89.4%,95.5%,95%,99.3%,41.4%,81.1%,100%,94.5%,99.8%,87.4%,76.1%,72.5%,70.3%,88.5%,99.3%,101%,90.2%,103%,98.7%
CC(C)C1=NOC(=O)C1=Cc1cn(-c2ccccc2)nc1-c1ccc(Cl)cc1,84.8%,92.6%,93.9%,92.4%,85.3%,86.9%,80.8%,100%,80.7%,99.6%,94.3%,42.8%,93.2%,97%,58.2%,99.3%,96.9%,75.9%,105%,76.4%
O=C(Nc1ccc(F)cc1)c1ccccc1,108%,104%,103%,109%,105%,119%,101%,99.6%,100%,113%,104%,103%,98.8%,105%,116%,105%,93.4%,99.3%,107%,106%
FC(F)(F)c1ccc2c(c1)Sc1ccccc1N2,96.4%,94%,103%,97%,104%,79.9%,84.9%,95.4%,89.6%,110%,97.1%,93.6%,100%,99.5%,96.6%,92.9%,97.2%,97.8%,112%,98.3%
CCc1cccc(Cl)c1,111%,99.2%,108%,103%,110%,93.2%,92.9%,98.8%,105%,117%,111%,114%,120%,112%,114%,106%,110%,104%,94%,101%
COc1ccc(-c2cc(-c3ccc(OC)c(OC)c3)nc(SCCCCCC(=O)NO)n2)cc1,68.7%,95.2%,70.6%,60.3%,62.3%,27.6%,6.61% (active),85.7%,94.1%,36.8%,58.8%,26.1%,19.4%,42.2%,42.1%,82.3%,72.9%,55.4%,41.8%,47.7%
COC(=O)[C@@H](NC(=O)NC(=O)NC(=O)CI)C(C)C,93.8%,85.1%,103%,86.3%,89.3%,-17.7% (active),-85.9% (active),94.6%,-25.1% (active),38.6%,106%,15.2%,-46.4% (active),72.5%,83.3%,95.8%,95.3%,92.7%,87.1%,85.8%
CN(C)CCCNc1nc(-c2cccc(C(Cl)(Cl)Cl)c2)nc(C(Cl)(Cl)Cl)n1,101%,109%,93.7%,111%,108%,53%,94.9%,105%,99%,119%,112%,88.2%,88.9%,95.8%,109%,106%,94.1%,110%,119%,102%
COc1cc(C(=O)/C=C/c2c(-c3ccc(F)cc3)nc3sccn23)cc(OC)c1OC,56.5%,76.1%,29.9%,61.3%,-1.39% (active),-14.9% (active),-18.2% (active),41.1%,61.5%,12.3%,27.4%,39.1%,33.6%,51%,-50.6% (active),25.4%,3.82% (active),-57.9% (active),39.9%,35.3%
O=C1NC(=O)C(Cc2ccccc2)(Cc2ccccc2)N1,101%,90.4%,106%,84.9%,104%,87.5%,97.5%,102%,90.9%,107%,111%,108%,109%,98.4%,117%,95.1%,94.2%,102%,105%,93.9%
O=C(NNc1ccc(-c2ccccc2)nn1)c1ccccc1,99.6%,102%,94.7%,104%,100%,91.6%,97.8%,106%,93.3%,107%,104%,92.2%,100%,97.4%,110%,95%,94.3%,102%,103%,98.8%
C=C(C)[C@@H]1CC[C@]2(C(=O)O)CC[C@]3(C)[C@H](CC[C@@H]4[C@@]5(C)C/C(=C/c6ccco6)C(=O)C(C)(C)[C@@H]5CC[C@]43C)[C@@H]12,-58.6% [100 µM] (active),-37.5% [100 µM] (active),-87.9% [100 µM] (active),-85.2% [100 µM] (active),-55.6% [100 µM] (active),-86.4% [100 µM] (active),-72.7% [100 µM] (active),-73.7% [100 µM] (active),-60.4% [100 µM] (active),-73.1% [100 µM] (active),-35% [100 µM] (active),8.08% [100 µM] (active),-82.3% [100 µM] (active),-60.8% [100 µM] (active),-98.2% [100 µM] (active),-41.5% [100 µM] (active),-82.8% [100 µM] (active),-77.8% [100 µM] (active),-64.1% [100 µM] (active),-62.6% [100 µM] (active)
COc1ccc(-c2cc(-c3ccc(Cl)cc3)nc(SCCCCCCC(=O)NO)n2)cc1,8.94% (active),19.7%,39.5%,7.61% (active),14.9%,23.7%,10.4%,13%,27.4%,35.6%,24.6%,20.1%,11.7%,45.8%,-0.367% (active),31.7%,36.3%,34.8%,23%,22.3%
CC(=O)OC[C@]12CC[C@@H]([C@@H](C)C(N)=O)[C@@H]1[C@H]1CC[C@@H]3[C@@]4(C)CC[C@H](OC(C)=O)C(C)(C)[C@@H]4CC[C@@]3(C)[C@]1(C)CC2,-40.3% [100 µM] (active),-58.5% [100 µM] (active),-78.2% [100 µM] (active),-73% [100 µM] (active),-61.8% [100 µM] (active),-83.1% [100 µM] (active),-61.1% [100 µM] (active),9.89% [100 µM] (active),-74% [100 µM] (active),-53% [100 µM] (active),-69.9% [100 µM] (active),3.1% [100 µM] (active),-89% [100 µM] (active),-88.6% [100 µM] (active),-64.9% [100 µM] (active),-61% [100 µM] (active),-50.8% [100 µM] (active),-83.9% [100 µM] (active),-46.2% [100 µM] (active),-44.3% [100 µM] (active)
COCCCNc1nc(NC(=O)c2cc(OC)cc(OC)c2)cc(-c2cccnc2)n1,98.6%,96.5%,92.8%,91.3%,95.2%,52.6%,76.5%,91.2%,83.3%,109%,101%,86.1%,112%,69.1%,97.7%,100%,100%,88.9%,106%,107%
CCOC(=O)c1cc(C(=O)c2ccc(OC)c(OC)c2)n2ccc(-c3ccccn3)cc12,78%,49.9%,58.7%,53.1%,17.9%,41.6%,-3.85% (active),47.5%,101%,65.5%,65.1%,107%,49.6%,58.1%,63.9%,25.3%,69.1%,29.6%,76.3%,101%
O=C(OCc1ccc2c(Cl)cc(Cl)c(O)c2n1)N1CCNCC1,47.1%,42.2%,47.1%,22.9%,15.4%,44.9%,42.4%,17.3%,61.1%,54.3%,47.7%,19.1%,64.6%,54.3%,45.4%,35%,24.2%,52.4%,40.5%,43.6%
CCOC(=O)CCC[P+](c1ccccc1)(c1ccccc1)c1ccccc1,87.9%,108%,96.4%,99.8%,82.2%,71.4%,63.1%,90.7%,101%,71.6%,90%,57.9%,75.4%,80.9%,108%,83.2%,105%,89.5%,27.2%,87.9%
